Test results as given in PubChem BioAssay (Tox21).
Several values for one entry are separate records, joined by “and”; a condition that tells them apart may be missing. Equal entries are not always repeated. Some structures have more than one record in an assay (separate samples or runs), and their calls can disagree. Activity calls are given as the source filed them. Where a call stands in place of a potency, no number is given. Unless noted, calls come from the whole dose curve; as a rule, active = well fitted curve in the direction sought with a large enough effect in the repeat runs; inconclusive = weak or mixed curves; inactive = no such curve, though single readings can be large; an effect the other way counts as inactive or inconclusive.

Experiments:
[1] = qHTS assay to identify small molecule antagonists of the thyroid receptor (TR) signaling pathway (AID 743065); details: GH3.TRE-Luc, T3-stimulated luciferase inhibition, 23.5 h; series mostly up to 70.3 µM; note: nearly all actives have a fitted effect of over 55% in size
How it was run: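 GH3.TRE-Luc rat pituitary cells carrying two TR response elements driving luciferase were plated for 4 h, given compound plus 1 nM T3 (final), and incubated 23.5 h at 37 C. ONE-Glo luminescence measured reporter inhibition; CellTiter-Fluor fluorescence tracked cytotoxicity.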

[2] = test system: thyroid hormone receptor (rat, GH3 cells); assay: qHTS assay to identify small molecule agonists of the thyroid receptor (TR) signaling pathway (AID 743066; calls by dose curve); details: GH3.TRE-Luc cells, TR agonist luciferase, 24 h; series mostly up to 83.9 µM
[3] = qHTS assay to identify small molecule antagonists of the estrogen receptor alpha (ER-alpha) signaling pathway - cell viability counter screen (AID 743074; calls by dose curve; note: nearly all actives have a fitted effect of over 45% in size); details: ERalpha-bla HEK293 viability, CellTiter-Glo luminescence, 18 h; series mostly up to 69.4 µM
[4] = qHTS assay to identify small molecule antagonists of the estrogen receptor alpha (ER-alpha) signaling pathway using the BG1 cell line - cell viability counter screen (AID 743081); details: BG1Luc4E2 viability, CellTiter-Fluor, 22 h; series mostly up to 70.3 µM;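 note: compound given together with 17beta-estradiol as the ER stimulus; nearly all actives have a fitted effect of over 45% in size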
Aromatase (Homo sapiens) = Aromatase (Homo sapiens) (UniProt P11511); assay: qHTS assay to identify aromatase inhibitors (AID 743083); details: MCF-7 aro ERE, testosterone-driven ERE luciferase, 24 h; series mostly up to 70.3 µM; note: nearly all actives have a fitted effect of over 55% in size
Aromatase (Homo sapiens), sequence (P11511 whole entry, looked up): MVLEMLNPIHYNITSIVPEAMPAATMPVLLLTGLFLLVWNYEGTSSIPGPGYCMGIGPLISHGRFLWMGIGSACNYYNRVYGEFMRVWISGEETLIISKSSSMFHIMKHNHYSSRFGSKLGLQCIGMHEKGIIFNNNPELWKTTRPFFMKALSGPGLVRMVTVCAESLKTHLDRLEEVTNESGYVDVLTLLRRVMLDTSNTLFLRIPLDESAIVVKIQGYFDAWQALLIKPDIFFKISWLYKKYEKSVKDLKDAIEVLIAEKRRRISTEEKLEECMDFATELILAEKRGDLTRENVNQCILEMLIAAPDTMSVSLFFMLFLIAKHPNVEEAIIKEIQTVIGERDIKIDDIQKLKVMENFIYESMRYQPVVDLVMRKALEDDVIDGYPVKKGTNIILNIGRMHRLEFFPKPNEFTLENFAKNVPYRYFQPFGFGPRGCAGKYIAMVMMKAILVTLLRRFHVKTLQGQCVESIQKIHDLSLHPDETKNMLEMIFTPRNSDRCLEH

[5] = qHTS assay to identify aromatase inhibitors - cell viability counter screen (AID 743084); details: MCF-7 aro ERE viability, CellTiter-Fluor, 24 h; series mostly up to 70.3 µM;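 note: cells stimulated with testosterone during compound exposure; nearly all actives have a fitted effect of over 55% in size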
[6] = target: Estrogen receptor (Homo sapiens) (UniProt P03372); assay: qHTS assay to identify small molecule antagonists of the estrogen receptor alpha (ER-alpha) signaling pathway (AID 743069; active = well fitted curve in the direction sought with a large enough effect in the signal ratio in the repeat runs, not every such curve was filed as active; inconclusive = weak or mixed curves, or effect the other way; inactive = no such curve, though single readings can be large or run the other way; the % refers to the signal ratio); details: HEK293 ER-alpha-UAS-bla, beta-lactamase ratio, antagonist mode; series mostly up to 69.4 µM
Estrogen receptor (Homo sapiens), sequence (P03372 whole entry, looked up): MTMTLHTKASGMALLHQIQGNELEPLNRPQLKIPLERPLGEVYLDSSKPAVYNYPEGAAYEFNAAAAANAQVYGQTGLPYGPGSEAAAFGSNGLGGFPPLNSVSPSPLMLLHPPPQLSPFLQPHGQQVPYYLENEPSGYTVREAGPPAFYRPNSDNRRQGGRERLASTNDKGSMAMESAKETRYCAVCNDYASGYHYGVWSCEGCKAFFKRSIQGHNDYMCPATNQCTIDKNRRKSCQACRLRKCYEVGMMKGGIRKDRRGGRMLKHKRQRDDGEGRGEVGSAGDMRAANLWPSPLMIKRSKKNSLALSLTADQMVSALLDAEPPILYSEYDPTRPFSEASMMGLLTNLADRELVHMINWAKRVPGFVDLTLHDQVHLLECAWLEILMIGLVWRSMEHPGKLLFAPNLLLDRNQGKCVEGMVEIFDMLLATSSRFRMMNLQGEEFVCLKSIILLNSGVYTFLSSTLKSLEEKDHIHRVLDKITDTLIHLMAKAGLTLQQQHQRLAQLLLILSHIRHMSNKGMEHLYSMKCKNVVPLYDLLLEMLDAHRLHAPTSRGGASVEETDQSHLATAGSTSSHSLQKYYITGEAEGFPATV
How it was run: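 HEK293 cells stably carrying an ER-alpha-UAS-bla beta-lactamase reporter were pre-cultured overnight in 2% charcoal-stripped FBS medium. Test compounds in DMSO were added together with 17beta-estradiol for 18 hr at 37C. Read-out was fluorescence after 2 hr with LiveBLAzer B/G FRET substrate at room temperature.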

[7] = target: Estrogen receptor (Homo sapiens) (UniProt P03372); assay: qHTS assay to identify small molecule agonists of the estrogen receptor alpha (ER-alpha) signaling pathway (AID 743075; calls by dose curve); details: HEK293 ER-alpha-UAS-bla, beta-lactamase FRET ratio, 18 h; series mostly up to 70.1 µM
[8] = target: Estrogen receptor (Homo sapiens) (UniProt P03372); assay: qHTS assay to identify small molecule agonists of the estrogen receptor alpha (ER-alpha) signaling pathway using the BG1 cell line (AID 743079); details: BG1Luc4E2 cells, ERE-luciferase agonist, 22 h; series mostly up to 70.3 µM; note: nearly all actives have a fitted effect of over 20% in size
[9] = qHTS assay to identify small molecule antagonists of the estrogen receptor alpha (ER-alpha) signaling pathway using the BG1 cell line (AID 743080; calls by dose curve;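 note: BG1 cells stimulated with 17beta-estradiol alongside compound; nearly all actives have a fitted effect of over 25% in size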); details: BG1Luc4E2 ERE-luciferase antagonist mode, luminescence; activity change, negative = inhibition: at 70.3 µM (top of the series) unless noted
How it was run: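 Luciferase inhibition measured with ONE-Glo after 30 min at RT in BG1Luc4E2 cells given test compounds and 17beta-estradiol for 21.5 h at 37 C; CellTiter-Fluor viability read in the same wells beforehand.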
Potency is the fitted concentration of half-maximal effect.

SMILES	Potency [1]	Potency [2]	Potency [3]	Potency [4]	Potency (Aromatase (Homo sapiens))	Potency [5]	Potency [6]	Potency [7]	Potency [8]	Potency [9]	activity change, negative = inhibition [9]
COc1ccccc1N	inactive	inactive	inactive	inactive	inactive	inactive	–	–	–	–	–
O=[N+]([O-])c1ccccc1O	inactive	inactive	inactive	inactive	inactive	inactive	–	–	–	–	–
Cc1cc(Cl)ccc1OCC(=O)O	inactive	inactive	inactive	inactive	inactive	inactive	inactive	inactive	inactive	inactive	–
CC[N+](CC)(CC)CC	inactive	inactive	inactive	inactive	inactive	inactive	–	–	–	–	–
C=CCOC(Cn1ccnc1)c1ccc(Cl)cc1Cl (configuration not stated)	23.7 µM (active) and 61.3 µM (active) and 30.6 µM (active)	inactive	inactive	inactive	944 nM (active) and 387 nM (active) and 433 nM (active)	inactive	–	–	–	–	–
CC[N+]1(C)CCCC1	inactive	inactive	inactive	inactive	inactive	inactive	–	–	–	–	–
Nc1ccc(-c2ccc(N)c(Cl)c2)cc1Cl	27.4 µM (active) and 10.1 µM (active) and 17.2 µM (active)	inactive	inactive and 17.4 µM (active)	inactive	–	inactive	27.7 µM [inhibitor] (active)	24.7 µM [inconclusive] (active) and 20.4 µM [inconclusive] (active) and 54.9 µM [inconclusive] (active)	9.04 µM (active) and 6.86 µM (active)	64 µM (active)	–
COP(=O)(OC)OC=C(Cl)Cl	inactive	inactive	inactive	inactive	inactive	inactive	10.7 µM [inhibitor] (active) and inactive	inactive	inactive	inactive	–
N#CS	inactive	inactive	inactive	inactive	inactive	inactive	–	–	–	–	–
CCNc1nc(Cl)nc(NCC)n1	inactive	inactive	inactive	inactive	inactive	inactive	inactive	inactive	inactive	inactive	–
CCCC[N+]1(C)CCCC1	inactive	inactive	inactive	inactive	inactive	inactive	–	–	–	–	–
C[C@]12CCC(=O)C=C1CC[C@@H]1[C@@H]2CC[C@]2(C)C(=O)CC[C@@H]12	60.1 µM (active)	inactive	inactive	inactive	inactive	inactive	–	27.1 µM [activator] (active) and inactive	1.5 µM (active) and 4.25 µM (active) and 4.33 µM (active)	inactive	–
CCC(=O)C(CC(C)N(C)C)(c1ccccc1)c1ccccc1 (configuration not stated)	27.4 µM (active) and 30.4 µM (active) and 41.5 µM (active)	inactive	inactive	inactive	inactive	–	inactive	inactive	inactive	inactive	–
Nc1ccc(Cl)cc1	inactive	inactive	inactive	inactive	inactive	inactive	9.95 µM [inconclusive] (active)	inactive	inactive	inactive	–
CCCC[n+]1cccc(C)c1	inactive	inactive	inactive	inactive	inactive	inactive	–	–	–	–	–
CCC[N+]1(C)CCCCC1	inactive	inactive	inactive	inactive	inactive	inactive	–	–	–	–	–
O=C(O)C(Cl)Cl	inactive	inactive and 61.1 µM (active)	inactive	inactive	inactive	inactive	inactive	inactive	inactive	inactive	–
CCCCCCCCCCCCCC[P+](CCCCCC)(CCCCCC)CCCCCC	3.87 µM (active) and 4.36 µM (active) and 2.43 µM (active)	inactive	13.9 µM (active) and 11.1 µM (active)	19.4 µM (active) and 13.8 µM (active)	6.14 µM (active) and 3.89 µM (active) and 1.09 µM (active)	24.4 µM (active) and 12.3 µM (active)	982 nM [inconclusive] (active) and 985 nM [inconclusive] (active) and 775 nM [inconclusive] (active)	–	–	4.88 µM (active) and 3.89 µM (active) and 3.43 µM (active)	–
CC(Cl)(Cl)C(=O)O	inactive	inactive	inactive	inactive	inactive	inactive	inactive	inactive	inactive	inactive	–
C1CCC(NC2CCCCC2)CC1	inactive	inactive	inactive	inactive	inactive	inactive	inactive	inactive	inactive	inactive	–
CCCCn1cc[n+](C)c1	inactive	inactive	inactive	inactive	inactive	inactive	–	–	–	–	–
O=C(O)c1nc(Cl)ccc1Cl	inactive	inactive	inactive	inactive	inactive	inactive	inactive	inactive	inactive	inactive	–
CCCC[N+]1(C)CCCCC1	inactive	inactive	inactive	inactive	inactive	inactive	–	–	–	–	–
CCCCn1cc[n+](C)c1C	inactive	inactive	inactive	inactive	inactive	inactive	–	–	–	–	–

SMILES	Potency [1]	Potency [2]	Potency [3]	Potency [4]	Potency (Aromatase (Homo sapiens))	Potency [5]	Potency [6]	Potency [7]	Potency [8]	Potency [9]	activity change, negative = inhibition [9]
O=C(O)CC(O)(CC(=O)O)C(=O)O	inactive	inactive	inactive	inactive	inactive	inactive	–	–	–	–	–
COP(=O)(OC)C(O)C(Cl)(Cl)Cl (configuration not stated)	inactive	inactive	inactive	inactive	inactive	inactive	–	–	–	–	–
CCOP(=S)(OCC)Oc1ccc2c(C)c(Cl)c(=O)oc2c1	inactive	inactive	inactive	inactive	inactive	inactive	–	–	–	–	–
Nc1ccc(-c2ccc(N)cc2)cc1	inactive	inactive	inactive	inactive	inactive and 1.92 µM (active)	inactive	inactive	inactive	inactive	–	–
OCCOc1ccccc1	inactive	inactive	inactive	inactive	inactive	inactive	inactive	inactive	inactive	inactive	–
O=C(O)CCl	inactive	inactive	inactive	inactive	inactive	inactive	–	–	–	–	–
Cc1cc(-c2ccc(N)c(C)c2)ccc1N	inactive	inactive	inactive	inactive	inactive	inactive	inactive	19.2 nM [inconclusive] (active) and 48.8 µM [inconclusive] (active) and 61.7 µM [inconclusive] (active)	inactive	–	–
CC(=O)[O][Hg][c]1ccccc1	422 nM (active) and 215 nM (active) and 217 nM (active)	inactive	5.35 µM (active) and 2.43 µM (active) and 5.49 µM (active)	2.98 µM (active) and 3.04 µM (active) and 4.33 µM (active)	3.35 µM (active) and 1.36 µM (active) and 686 nM (active)	5.31 µM (active) and 1.36 µM (active) and 770 nM (active)	6.16 µM [inconclusive] (active)	26.8 µM [inconclusive] (active) and 34.4 µM [inconclusive] (active) and 1.1 µM [fluorescent] (active)	–	–	–
O=C(O)COc1ccc(Cl)cc1Cl	–	–	inactive	inactive	–	–	–	–	–	–	–
CCCCCCCCn1cc[n+](C)c1	27.3 µM (active) and 54.9 µM (active)	inactive	–	inactive	34.3 µM (active) and 27.5 µM (active) and 55 µM (active)	inactive	–	–	–	–	–
CCCC[n+]1ccccc1	inactive	inactive	inactive	inactive	inactive	inactive	–	–	–	–	–
Oc1cccc2cccnc12	–	inactive	inactive	inactive	–	1.38 µM (active) and 686 nM (active)	–	–	–	–	–
CCCCCCCCCCCC(=O)O	–	inactive	inactive	inactive	–	inactive	–	–	–	–	–
O=c1nc(O)n(Cl)c(=O)n1Cl	–	inactive	inactive	inactive	inactive	inactive	–	–	–	–	–
O=C(O)c1ccccc1O	–	inactive	inactive	inactive	–	–	–	–	–	–	–
CCCCCCCCCCn1cc[n+](C)c1	–	–	–	–	–	24.6 µM (active) and inactive	–	–	–	–	-3.71% [at 95 µM] (active)
CCCCCCn1cc[n+](C)c1	inactive	inactive	–	inactive	inactive	inactive	–	–	–	–	–
CCCC[n+]1ccccc1C	–	–	inactive	inactive	inactive	inactive	–	–	–	–	–
COc1ccc(N)cc1	inactive	inactive	inactive	inactive	inactive	inactive	–	–	–	–	–
CCCn1cc[n+](C)c1	–	–	inactive	inactive	inactive	inactive	–	–	–	inactive	–
O=S(=O)(O)O	–	–	inactive	inactive	inactive	inactive	–	–	–	–	–
CC(=O)O	–	inactive	inactive	inactive	inactive	inactive	–	–	–	–	–
CNC	–	–	inactive	inactive	inactive	inactive	–	–	–	inactive	–
O=c1[nH]c(=O)n(Cl)c(=O)n1Cl	–	inactive	inactive	inactive	inactive	inactive	–	–	–	–	–
